In PubChem BioAssay (EPA / NIEHS) one finds outcome and AC50 data, which are given here for eight compounds.

A word on the AC50: it is the midpoint of the concentration-response curve, whichever way the signal moves.

Several values for one entry are separate records, joined by “and”; a condition that tells them apart may be missing. Equal entries are not always repeated. Records with an inconclusive call do not appear. Some compounds were tested as several samples or in several runs, with calls that do not always agree. Activity calls are given as the source filed them. The calls were made as follows: active = hit-call score of the fitted dose curve at least 0.9, where 1 is the maximum; inconclusive = response in the unintended direction; inactive = score below 0.9.

The nature of test [1]: ATG_XTT_Cytotoxicity: Cytotoxicity Assessment in the Attagene TRANS-FACTORIAL HepG2 Assay (AID 2283584).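 As to AC50: XTT signal for cell number as viability in transfected HepG2 cells; cells exposed to compound for 24 h before reading; active means loss of viability signal versus DMSO baseline.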 The procedure, abridged: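 24 h chemical exposure of reporter-transfected HepG2; XTT signal loss vs DMSO indicates cytotoxicity.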
Test [2] is described as follows: TOX21_p53_BLA_p2_viability: Viability Assessment in the Tox21 HCT-116 p53 Agonism Beta-lactamase Assay, Phase 2 (AID 2283591).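 Also: compound exposure lasted 16 h at 37 °C; actives lower the ATP signal meaning cytotoxicity.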 The procedure, abridged: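 Cytotoxicity readout: CellTiter-Glo ATP luminescence, 30 min at room temperature, after the beta-lactamase read. Cells were HCT116 exposed 16 h at 37C to compounds pin-transferred at 217-fold dilution from DMSO stocks.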

Test [3] addresses Cellular tumor antigen p53 (Homo sapiens) (UniProt P04637). The test can be described thus: TOX21_p53_BLA_p2_ratio: Tox21 HCT-116 p53 Agonism Beta-lactamase Assay, Ratio, Phase 2 (AID 2283592). The procedure, abridged: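 DMSO-normalized, positive-direction endpoint derived from the 460 nm/530 nm FRET ratio in HCT116 p53 beta-lactamase reporter cells exposed 16 h at 37C and loaded with CCF4-AM for 2 h.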

Test [4] is described as follows: TOX21_p53_BLA_p4_viability: Viability Assessment in the Tox21 HCT-116 p53 Agonism Beta-lactamase Assay, Phase 4 (AID 2283597).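 Also: hits lower the luminescence signal meaning cytotoxicity.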 The procedure, abridged: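 In this multiplexed secondary endpoint, HCT116 cells (4000 per well, compound at 5 h, 16 h treatment) received CellTiter-Glo after the beta-lactamase read. Luminescence after 30 min RT reflects ATP, and falling signal marks cytotoxicity.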

Test [5] concerns the target Cellular tumor antigen p53 (Homo sapiens) (UniProt P04637). The test can be described thus: TOX21_p53_BLA_p5_ratio: Tox21 HCT-116 p53 Agonism Beta-lactamase Assay, Ratio, Phase 5 (AID 2283599). The essentials: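 Beta-lactamase reporter ratio (blue 460 nm over green 530 nm, 405 nm excitation) after 2 h CCF4-AM loading, in HCT-116 cells exposed 16 h at 37 C to compounds pinned at 217-fold dilution. Increases relative to DMSO baseline scored.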

Test [6] in a line: TOX21_p53_BLA_p5_viability: Viability Assessment in the Tox21 HCT-116 p53 Agonism Beta-lactamase Assay, Phase 5 (AID 2283600). The procedure, abridged: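 Here cell health was gauged by ATP levels in wells holding 4000 cells, each treated 16 h with DMSO-delivered compounds at 217-fold dilution; reduced luminescence marked toxicity.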
Test [7] concerns the target Cellular tumor antigen p53 (Homo sapiens) (UniProt P04637). The test can be described thus: TOX21_p53_BLA_p4_ratio: Tox21 HCT-116 p53 Agonism Beta-lactamase Assay, Ratio, Phase 4 (AID 2283601). The essentials:
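Signal is the blue/green (460nm/530nm) ratio of cleaved versus uncleaved CCF4-AM substrate, read after 2 h substrate loading. Cells were HCT116 carrying the p53-responsive beta-lactamase reporter, dosed 16 h at 37C, 5% CO2; CellTiter-Glo measured in parallel.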

For test [8] the target is unchanged. Briefly: TOX21_p53_BLA_p3_ratio: Tox21 HCT-116 p53 Agonism Beta-lactamase Assay, Ratio, Phase 3 (AID 2283596). The procedure, abridged: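 Cells were seeded at 4000/well, rested 5 h at 37C, then dosed with DMSO compound solutions (217-fold dilution) for 16 h. CCF4-AM substrate was loaded for 2 h at room temperature, and the 460/530 nm emission ratio was fitted for gain of signal versus DMSO.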

Test [9] in a line: TOX21_p53_BLA_p3_viability: Viability Assessment in the Tox21 HCT-116 p53 Agonism Beta-lactamase Assay, Phase 3 (AID 2283593).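 Also: cells exposed to compound for 16 h before reading.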 The essentials: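 Cellular ATP was quantified by CellTiter-Glo luminescence, read after 30 min at room temperature. Beforehand, HCT116 cells (4000/well) received compound 5 h post-seeding, 217-fold diluted from DMSO, then incubated 16 h at 37C.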

Cellular tumor antigen p53 (Homo sapiens), sequence (P04637 whole entry, looked up): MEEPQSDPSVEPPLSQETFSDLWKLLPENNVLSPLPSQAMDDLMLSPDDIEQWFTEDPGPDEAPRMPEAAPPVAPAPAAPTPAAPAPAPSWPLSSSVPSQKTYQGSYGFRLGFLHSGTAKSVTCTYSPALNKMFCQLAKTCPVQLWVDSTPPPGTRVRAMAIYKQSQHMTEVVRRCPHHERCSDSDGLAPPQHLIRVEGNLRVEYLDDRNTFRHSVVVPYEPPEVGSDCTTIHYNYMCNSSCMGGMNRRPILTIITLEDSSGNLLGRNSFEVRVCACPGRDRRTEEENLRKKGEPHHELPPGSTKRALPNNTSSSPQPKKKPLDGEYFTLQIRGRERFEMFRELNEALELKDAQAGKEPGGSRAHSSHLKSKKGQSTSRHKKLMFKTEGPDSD

Turning to `O=C1CCCN1CCO`, the outcome in [1], in [2], in [3], in [4], in test [5] and in test [6] was inactive. In test [7], the outcome was inactive.
As to `Cc1cccc(C(=O)O)c1`, the compound was called inactive in test [1], in test [2], in test [3], in test [4], in test [5] and in test [7].
Consider `CCOC(=O)N1CCC(=C2c3ccc(Cl)cc3CCc3cccnc32)CC1`, for which the AC50 in test [1] was 47.5 µM (active); in test [2], 69.7 µM (active) and 36.8 µM (active); in [3], 36.5 µM (active) and 12.9 µM (active); in test [8] it was 43.3 µM (active) and 22.4 µM (active); in test [5] it was 49.6 µM (active); in [6], 75.4 µM (active). Moreover, the call in test [4], in test [5], in [6] and in [7] was inactive.
As to `C=CC(C)(C)C`, the outcome in [1], in test [2], in test [3], in test [9], in test [5] and in test [6] was inactive. Further, the result in test [7] was inactive.
`C=C[C@](C)(O)CC[C@@H]1[C@@]2(C)CCCC(C)(C)[C@@H]2CC[C@@]1(C)O`: the AC50 is 119 µM (active) in test [1]; 47.1 µM (active) in test [2]; 86 µM (active) in test [3]; 85.2 µM (active) in [8]; 15.8 µM (active) in [4]; 87.1 µM (active) in test [5]. For the same compound, the AC50 in [6] is 67.5 µM (active). Further, in test [7], the result was inactive.
For the compound `O=C1C=CC(=O)O1`, the result in [1], in test [2], in [3], in test [5], in [6] and in test [7] was inactive.
Regarding `O=C1c2cccc(O)c2C(=O)c2c(O)cc(CO)cc21`, the result in test [1], in [2], in test [9], in test [4] and in [7] was inactive. The values for the AC50 in [3] and in test [5] were 31.7 µM (active) and 33.3 µM (active), respectively.
As for `N#[N+]c1ccc2c(S(=O)(=O)[O-])cccc2c1O`, the call in [1], in test [2], in test [3], in test [8], in [4] and in [5] was inactive. In addition, the compound was classed as inactive in test [6] and in [7].
